Reference: PubChem BioAssay (Tox21)
Records with an inconclusive call do not appear. A call without a number means that no potency is given here. Unmarked numbers belong to inactive results. Activity calls are given as the source filed them. Unless noted, the call rests on the fitted dose curve; in most records, active means well fitted curve in the direction sought with a large enough effect in the repeat runs; inconclusive means weak or mixed curves; inactive means no such curve, though single readings can be large; an effect the other way counts as inactive or inconclusive.

Legend:
[1] = qHTS assay to identify aromatase inhibitors - cell viability counter screen (AID 743084);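 further: cells stimulated with testosterone during compound exposure; nearly all actives have a fitted effect of over 55% in size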
[2] = target: Aryl hydrocarbon receptor (Homo sapiens) (UniProt P35869); experiment: qHTS assay to identify small molecule that activate the aryl hydrocarbon receptor (AhR) signaling pathway (AID 743085); further: nearly all actives have a fitted effect of over 15% in size; further: potency means the concentration at half of the fitted maximal effect;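 on activation: HG2L7.5c1 human HepG2 liver cells with stably integrated DRE-driven firefly reporter; series mostly up to about 70 µM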
Aryl hydrocarbon receptor (Homo sapiens), sequence (P35869 whole entry, looked up): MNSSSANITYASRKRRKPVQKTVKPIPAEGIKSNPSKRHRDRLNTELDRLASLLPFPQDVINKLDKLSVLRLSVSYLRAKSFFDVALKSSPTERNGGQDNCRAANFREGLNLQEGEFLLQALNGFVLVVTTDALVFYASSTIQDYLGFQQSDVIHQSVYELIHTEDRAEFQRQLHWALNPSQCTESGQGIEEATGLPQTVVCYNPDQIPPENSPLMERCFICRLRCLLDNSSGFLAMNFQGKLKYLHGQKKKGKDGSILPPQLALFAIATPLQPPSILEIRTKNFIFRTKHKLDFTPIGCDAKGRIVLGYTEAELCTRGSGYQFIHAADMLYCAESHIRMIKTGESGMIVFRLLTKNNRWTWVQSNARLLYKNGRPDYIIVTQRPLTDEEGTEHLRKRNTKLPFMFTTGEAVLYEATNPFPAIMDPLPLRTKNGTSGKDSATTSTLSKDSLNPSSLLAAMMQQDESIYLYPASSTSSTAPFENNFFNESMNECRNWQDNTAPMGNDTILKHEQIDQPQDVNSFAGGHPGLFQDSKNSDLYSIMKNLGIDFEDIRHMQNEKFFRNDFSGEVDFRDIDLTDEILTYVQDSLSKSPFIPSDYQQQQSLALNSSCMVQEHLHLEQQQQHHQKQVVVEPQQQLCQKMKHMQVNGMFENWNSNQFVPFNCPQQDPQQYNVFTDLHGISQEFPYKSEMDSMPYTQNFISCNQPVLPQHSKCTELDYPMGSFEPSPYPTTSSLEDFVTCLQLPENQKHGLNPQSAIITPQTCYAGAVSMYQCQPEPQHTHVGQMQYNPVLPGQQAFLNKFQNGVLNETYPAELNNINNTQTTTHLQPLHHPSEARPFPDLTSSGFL
In short: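 24 h compound exposure, 37C, HepG2-derived HG2L7.5c1 cells with DRE-responsive luciferase. Readouts: fluorescence viability, then luminescence at room temperature after 30 min.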

[3] = qHTS assay to identify small molecule that activate the aryl hydrocarbon receptor (AhR) signaling pathway - cell viability counter screen (AID 743086);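 further: HepG2 liver cells carrying the AhR DRE luciferase reporter; series mostly up to about 70 µM; nearly all actives have a fitted effect of over 45% in size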
In short: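 Cytotoxicity counter screen: CellTiter-Fluor signal (30 min, 37 C) in 4000 HepG2 cells/well carrying the DRE-luciferase reporter, following 24 h compound exposure at 37 C.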

[4] = target: Peroxisome proliferator-activated receptor gamma (Homo sapiens) (UniProt P37231); experiment: qHTS assay to identify small molecule agonists of the peroxisome proliferator-activated receptor gamma (PPARg) signaling pathway (AID 743094; active means well fitted activation curve with a large enough effect in the signal ratio in the repeat runs, not every such curve was filed as active; the % refers to the signal ratio)
Peroxisome proliferator-activated receptor gamma (Homo sapiens), sequence (P37231 whole entry, looked up): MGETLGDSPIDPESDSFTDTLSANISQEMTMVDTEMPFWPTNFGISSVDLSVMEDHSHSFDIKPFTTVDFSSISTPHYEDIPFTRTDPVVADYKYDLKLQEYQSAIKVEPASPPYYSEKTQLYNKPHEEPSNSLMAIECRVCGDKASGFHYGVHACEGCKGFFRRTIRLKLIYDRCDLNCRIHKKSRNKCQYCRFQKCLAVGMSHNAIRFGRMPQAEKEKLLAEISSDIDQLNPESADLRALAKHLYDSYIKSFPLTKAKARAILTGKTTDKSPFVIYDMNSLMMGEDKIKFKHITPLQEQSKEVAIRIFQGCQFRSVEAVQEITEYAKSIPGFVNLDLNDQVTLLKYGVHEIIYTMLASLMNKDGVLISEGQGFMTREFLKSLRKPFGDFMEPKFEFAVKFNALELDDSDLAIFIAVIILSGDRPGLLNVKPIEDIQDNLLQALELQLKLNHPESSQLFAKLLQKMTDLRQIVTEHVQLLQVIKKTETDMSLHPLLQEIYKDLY
In short: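 Agonism was assessed in a beta-lactamase reporter system, HEK293H cells with a stably integrated UAS-bla construct under PPARg control; the 17 h treatment at 37C preceded a 1 h room-temperature FRET substrate read.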

[5] = target: Peroxisome proliferator-activated receptor gamma (Homo sapiens) (UniProt P37231); experiment: qHTS assay to identify small molecule antagonists of the peroxisome proliferator-activated receptor gamma (PPARg) signaling pathway (AID 743191; calls by dose curve; further: series mostly up to about 63 µM; nearly all actives have a fitted effect of over 30% in size)
In short: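 Beta-lactamase reporter under UAS control in HEK293H PPARg-bla cells; compound treatment 17 h at 37C. Read-out: fluorescence intensity after 1 h room-temperature incubation with LiveBLAzer B/G FRET substrate.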

[6] = qHTS assay to identify small molecule antagonists of the peroxisome proliferator-activated receptor gamma (PPARg) signaling pathway - cell viability counter screen (AID 743194); further: nearly all actives have a fitted effect of over 55% in size
In short: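 Viability was measured as CellTiter-Glo luminescence in GeneBLAzer PPARg UAS-bla HEK293H cells. These cells had been exposed 17 h at 37 C to compounds together with rosiglitazone at 50 nM final, with the beta-lactamase readout taken in the same wells.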

[7] = qHTS assay for small molecule agonists of the antioxidant response element (ARE) signaling pathway - cell viability counter screen (AID 743203; calls by dose curve; further: nearly all actives have a fitted effect of over 55% in size)
In short: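 ATP content via CellTiter-Glo luminescence served as the viability measure. Cells: ARE-bla HepG2, 2,000 per well. Exposure: 16 hrs, 37C/5% CO2.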

[8] = qHTS assay for small molecule activators of the heat shock response signaling pathway - cell viability counter screen (AID 743209); further: nearly all actives have a fitted effect of over 50% in size
In short: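 Compounds dissolved in DMSO were added to overnight-plated HSE-bla HeLa cells and left 5 h at 37 C. Cell viability was quantified by luminescence using CellTiter-Glo.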

[9] = qHTS assay for small molecule activators of the heat shock response signaling pathway (AID 743210; active means well fitted activation curve with a large enough effect in the signal ratio in the repeat runs, with a control signal flat, not every such curve was filed as active; the % refers to the signal ratio;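 further: HeLa cells with beta-lactamase reporter driven by heat shock elements; series mostly up to about 63 µM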)
In short: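 Fluorescence from a cleaved B/G FRET substrate (2.5 h, room temp) reports HSE-driven beta-lactamase in HeLa cells treated 5 h at 37 C with DMSO-dissolved compounds.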

[10] = qHTS assay for small molecule agonists of the antioxidant response element (ARE) signaling pathway (AID 743202; active means well fitted activation curve with a large enough effect in the signal ratio in the repeat runs, not every such curve was filed as active; the % refers to the signal ratio; further: potency means the concentration at half of the fitted maximal effect)
In short: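 Beta-lactamase reporter activity, read as fluorescence intensity, reflects ARE/Nrf2 pathway induction in HepG2 cells after 16 h compound exposure at 37 C; substrate loading was 2 h at room temperature.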

Row | Compound | Potency [1] | Potency [2] | Potency [3] | outcome [4] | Potency [5] | outcome [6] | outcome [7] | outcome [8] | outcome [9] | Potency [10]
1 | CN(C)c1ccc(C=O)cc1 | inactive | inactive | inactive | inactive | inactive | inactive | inactive | inactive | inactive | 
2 | BrCc1cccc(Oc2ccccc2)c1 | inactive | inactive | inactive | inactive | inactive |  | inactive |  | inactive | 
3 | N[C@@H](COP(=O)(O)O)C(=O)O | inactive | inactive | inactive | inactive | inactive |  | inactive | inactive |  | inactive
4 | OC[C@H](Cc1cccc(O)c1)[C@H](CO)Cc1cccc(O)c1 | inactive | inactive | inactive | inactive | inactive | inactive |  | inactive | inactive | 
5 | CCCCCOC(=O)CCC | inactive | inactive | inactive | inactive | inactive | inactive | inactive |  |  | 
6 | COCCOCCOCCOCCO | inactive | inactive | inactive | inactive |  | inactive | inactive |  |  | inactive
7 | COC(=O)CCCCCCCC(=O)OC | inactive | inactive | inactive | inactive | inactive | inactive |  | inactive |  | 
8 | C=CCCCCCCCCCCCC | inactive | inactive | inactive | inactive | inactive | inactive | inactive |  | inactive | 
9 | Cc1cc(C(C)(C)C)c(O)c(C)c1CC1=NCCN1 | inactive | inactive | inactive | inactive | inactive | inactive |  | inactive | inactive | 
10 | CCC(CC)CO | inactive | inactive | inactive | inactive | inactive |  | inactive | inactive | inactive | inactive
11 | CCCCNC1CC(C)(C)NC(C)(C)C1 | inactive | inactive | inactive | inactive | inactive |  | inactive | inactive | inactive | inactive
12 | CC/C=C\CC1=C(C)CCC1=O | inactive | inactive | inactive | inactive | inactive | inactive | inactive | inactive | inactive | 
13 | CC(=O)N[C@@H](CCC(=O)O)C(=O)O | inactive | inactive | inactive | inactive | inactive | inactive |  |  | inactive | 
14 | O=C1CCCC(=O)O1 | inactive | inactive | inactive | inactive | inactive |  | inactive | inactive | inactive | 
15 | C=C(C)C(=O)OCCNC(C)(C)C | inactive | inactive | inactive | inactive | inactive | inactive | inactive | inactive | inactive | 
16 | CC(C)NCC(O)COc1ccc(COCCOC(C)C)cc1 (stereo unspecified) | inactive | inactive | inactive | inactive | inactive | inactive | inactive | inactive | inactive | 
17 | CC(=O)/C=C/C1C(C)=CCC(C)C1(C)C (stereo unspecified) | inactive | inactive | inactive | inactive | inactive | inactive | inactive | inactive |  | 
18 | Cc1ccsc1/C=C/C1=NCCCN1C | inactive | inactive | inactive | inactive |  | inactive | inactive | inactive |  | inactive
19 | CCOc1cc(NC(C)=O)ccc1C(=O)OC | inactive | inactive | inactive | inactive | inactive |  | inactive | inactive | inactive | inactive
20 | CC(=O)Nc1ccc(S(=O)(=O)Nc2ccc([N+](=O)[O-])cc2)cc1 | inactive | inactive | inactive | inactive | inactive | inactive | inactive | inactive |  | 
21 | CC(CN)CC(C)(C)CCN (stereo unspecified) | inactive | inactive | inactive | inactive | inactive | inactive | inactive |  |  | 
22 | FC(F)(F)c1ccccc1-n1ccnc1 | inactive | inactive | inactive | inactive | inactive | inactive |  |  | inactive | 
23 | O=C(Nc1ccc(Cl)c(Cl)c1)C1CC1 | inactive | 29.8 µM (active) | inactive | inactive | inactive |  | inactive | inactive | inactive | 15 µM (active)
24 | CCOC(=O)/C=C/c1ccccc1 | inactive | inactive | inactive | inactive | inactive | inactive | inactive | inactive |  | 
25 | CCO[Si](CCCS)(OCC)OCC | inactive | inactive | inactive | inactive |  | inactive | inactive | inactive |  | inactive
26 | O=C(OCc1ccccc1)C(=O)OCc1ccccc1 | inactive | inactive | inactive | inactive | inactive | inactive | inactive |  |  | 
27 | O=S(=O)(O)CCN1CCN(CCO)CC1 | inactive | inactive | inactive | inactive | inactive | inactive | inactive | inactive | inactive | 
28 | O=S(=O)(O)c1cc(O)c2ccc(Nc3ccccc3)cc2c1 | inactive | inactive | inactive | inactive | inactive | inactive |  |  | inactive | inactive
29 | O=C(OCC1(COC(=O)c2cccnc2)CCCC(COC(=O)c2cccnc2)(COC(=O)c2cccnc2)C1O)c1cccnc1 | inactive | inactive | inactive | inactive |  | inactive | inactive | inactive |  | inactive
30 | CC(C)(C)NC(N)=O | inactive | inactive | inactive | inactive | inactive | inactive | inactive | inactive |  | 
